# Measured values taken from the supplement of paper PMC8728848.
# This is one part of a sample in which the strongest signals are shown more often than they occur.
# B1: FGF1 (Homo sapiens), P05230 (protein)
# chain: MAEGEITTFTALTEKFNLPPGNYKKPKLLYSNGGHFLRILPDGTVDGTRDRSDQHIQLQLSAESVGEVYIKSTETGQYLAMTDGLLYGSQTPNEECLFLERLEENHYNTYISKHAEKNWFVGLKKNGSCKRGPRTHYGQAILFLPLPASSED
# Columns and labels:
# Assay in all cases: glycan array binding signal (z-score within array); higher = stronger binding
# Conditions in all cases: glycan notation: IUPAC condensed, linker removed
# [1] = target: GalNAc(b1-4)GlcNAc(b1-2)Man(a1-3)[GalNAc(b1-4)GlcNAc(b1-2)Man(a1-6)]Man(b1-4)GlcNAc(b1-4)GlcNAc
# How it was run: (§1)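 The Consortium for Functional Glycomics database supplied 3228 glycan arrays, of which those lacking an available protein sequence were dropped. The binding signal, a within-array Z-score, was averaged across arrays of the same protein sequence and across linkers. Negative scores can be read as non-binding.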
# GalNAc(b1-4)GlcNAc6S = target: GalNAc(b1-4)GlcNAc6S
# How it was run: as §1
# [2] = target: GlcNAc(a1-4)Gal(b1-4)GalNAc
# How it was run: as §1
# [3] = target: GlcNAc(a1-4)Gal(b1-4)GlcNAc(b1-3)Gal(b1-4)[Fuc(a1-3)]GlcNAc(b1-3)Gal(b1-4)[Fuc(a1-3)]GlcNAc
# How it was run: as §1
# [4] = target: GlcNAc(b1-2)[GlcNAc(b1-4)]Man(a1-3)[GlcNAc(b1-4)][GlcNAc(b1-2)[GlcNAc(b1-6)]Man(a1-6)]Man(b1-4)GlcNAc(b1-4)GlcNAc
# How it was run: as §1
# [5] = target: GlcNAc(b1-2)[GlcNAc(b1-6)]Man(a1-6)[GlcNAc(b1-4)][GlcNAc(b1-2)Man(a1-3)]Man(b1-4)GlcNAc(b1-4)GlcNAc
# How it was run: as §1
# GlcNAc(b1-3)Fuc = target: GlcNAc(b1-3)Fuc
# How it was run: as §1
# GlcNAc(b1-3)Gal = target: GlcNAc(b1-3)Gal
# How it was run: as §1
# [6] = target: GlcNAc(b1-3)Gal(b1-4)GlcNAc(b1-3)Gal(b1-4)GlcNAc(b1-2)Man(a1-3)[GlcNAc(b1-3)Gal(b1-4)GlcNAc(b1-3)Gal(b1-4)GlcNAc(b1-2)Man(a1-6)]Man(b1-4)GlcNAc(b1-4)[Fuc(a1-6)]GlcNAc
# How it was run: as §1
# [7] = target: GlcNAc(b1-3)Gal(b1-4)GlcNAc(b1-3)Gal(b1-4)GlcNAc(b1-3)Gal(b1-4)GlcNAc(b1-2)Man(a1-3)[GlcNAc(b1-3)Gal(b1-4)GlcNAc(b1-3)Gal(b1-4)GlcNAc(b1-3)Gal(b1-4)GlcNAc(b1-2)Man(a1-6)]Man(b1-4)GlcNAc(b1-4)[Fuc(a1-6)]GlcNAc
# How it was run: as §1
# Kdn(a2-3)Gal(b1-4)Glc = target: Kdn(a2-3)Gal(b1-4)Glc
# How it was run: as §1
# [8] = target: Man(a1-2)Man(a1-3)[Man(a1-2)Man(a1-6)]Man
# How it was run: as §1
# [9] = target: Neu5Ac(a2-3)Gal(b1-3)GlcNAc(b1-2)Man(a1-3)[Neu5Ac(a2-3)Gal(b1-3)GlcNAc(b1-2)Man(a1-6)]Man(b1-4)GlcNAc(b1-4)GlcNAc
# How it was run: as §1
# [10] = target: Neu5Ac(a2-3)Gal(b1-3)GlcNAc(b1-3)Gal(b1-3)GlcNAc
# How it was run: as §1
# [11] = target: Neu5Ac(a2-3)Gal(b1-3)GlcNAc(b1-3)GalNAc
# How it was run: as §1
# [12] = target: Neu5Ac(a2-3)Gal(b1-4)GlcNAc(b1-2)Man
# How it was run: as §1
# [13] = target: Neu5Ac(a2-3)Gal(b1-4)GlcNAc(b1-3)Gal(b1-3)GlcNAc
# How it was run: as §1
# [14] = target: Neu5Ac(a2-3)Gal(b1-4)[Fuc(a1-3)]GlcNAc(b1-6)[Gal(b1-3)]GalNAc
# How it was run: as §1
# [15] = target: Neu5Ac(a2-3)Gal(b1-4)[Fuc(a1-3)]GlcNAc(b1-6)[Neu5Ac(a2-3)Gal(b1-3)]GalNAc
# How it was run: as §1
# [16] = target: Neu5Ac(a2-3)[GalNAc(b1-4)]Gal(b1-4)GlcNAc(b1-3)GalNAc
# How it was run: as §1
# Neu5Ac(a2-6)Gal(b1-4)Glc = target: Neu5Ac(a2-6)Gal(b1-4)Glc
# How it was run: as §1
# [17] = target: Neu5Ac(a2-6)Gal(b1-4)GlcNAc(b1-6)GalNAc
# How it was run: as §1
# [18] = target: Neu5Ac9Ac(a2-3)Gal(b1-3)GlcNAc
# How it was run: as §1
# [19] = target: Neu5Ac9Ac(a2-3)Gal(b1-4)GlcNAc
# How it was run: as §1
# [20] = target: Neu5Gc(a2-8)Neu5Gc(a2-6)Gal(b1-4)GlcNAc
# How it was run: as §1
binder,measurement,setting,value
B1,glycan array binding signal (z-score),[1],6.98
same,glycan array binding signal (z-score),GalNAc(b1-4)GlcNAc6S,-0.848
same,glycan array binding signal (z-score),[2],0.705
same,glycan array binding signal (z-score),[3],1.24
same,glycan array binding signal (z-score),[4],-0.751
same,glycan array binding signal (z-score),[5],-0.832
same,glycan array binding signal (z-score),GlcNAc(b1-3)Fuc,0.25
same,glycan array binding signal (z-score),GlcNAc(b1-3)Gal,-0.782
same,glycan array binding signal (z-score),[6],-0.417
same,glycan array binding signal (z-score),[7],1.12
same,glycan array binding signal (z-score),Kdn(a2-3)Gal(b1-4)Glc,3.53
same,glycan array binding signal (z-score),[8],-0.916
same,glycan array binding signal (z-score),[9],4.88
same,glycan array binding signal (z-score),[10],-0.881
same,glycan array binding signal (z-score),[11],-0.187
same,glycan array binding signal (z-score),[12],5.56
same,glycan array binding signal (z-score),[13],-0.884
same,glycan array binding signal (z-score),[14],0.146
same,glycan array binding signal (z-score),[15],0.465
same,glycan array binding signal (z-score),[16],-0.27
same,glycan array binding signal (z-score),Neu5Ac(a2-6)Gal(b1-4)Glc,0.536
same,glycan array binding signal (z-score),[17],4.24
same,glycan array binding signal (z-score),[18],1.47
same,glycan array binding signal (z-score),[19],-0.689
same,glycan array binding signal (z-score),[20],-0.059
